Screening results from PubChem BioAssay.
Only some compounds are listed: those with a hit (about 2.2% of all), similar ones and a draw of the others.
PvdQ acylase = P. aeruginosa PvdQ acylase inhibition; purified PvdQ acylase, fluorescence plate reader; inhibition, % at 10 µM; AID 488965; 340,000 tested, 0.063% active; in the data active = inhibition above about 30%, passing the limit was not always enough; inconclusive = no clear call, values can overlap the other calls;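 note: 0% = vehicle neutral wells and 100% = reference inhibitor wells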
DENV2 CPE = inhibitors of DENV2 cytopathic effect; DENV2-infected cells, cytopathic effect rescue, plate reader; CPE inhibition, % at 9.99 µM; 350,000 tested, 1.7% active; in the data active = CPE inhibition above about 20%, passing the limit was not always enough; inconclusive = no clear call, values can overlap the other calls; tested in BHK-21 cells;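 note: 0% = median of neutral control wells and 100% = median of positive control wells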
miR-122 sensor = miR-122 inhibition in Huh7 cells | activation (reporter increase), % at 12.5 µM | 340,000 tested, 0.3% active | AID 602342 | Huh7 miR-122 Renilla luciferase sensor, 48 h; neutral wells = 0, positive control = 100;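 active = mean replicate activation score at least 90 and every replicate individually at or above 90; inconclusive = only one of the two criteria met; inactive = neither criterion met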;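 note: higher luciferase means less miR-122 activity so hits act as miR-122 inhibitors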
Statin myotox sup = protects C2C12 myotubes from simvastatin toxicity; ATP luminescence, 48 h; scaled: DMSO 0, geranylgeraniol control 100; rescue of ATP level, % at 7.49 µM; 330,000 tested, 0.78% active;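 active = mean ATP rescue above about 67%, or every replicate alone reaching that limit, limit read from the data, passing the limit was not always enough; inconclusive = no clear call, values can overlap the other calls; inactive = mean under the limit and some replicate under it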;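 note: myotubes were challenged with 10 µM simvastatin during compound exposure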
PGC1a acetyl inh = lowers PGC1a acetylation signal in U2OS cells. AlphaScreen anti-acetyl-lysine; with virally co-expressed GCN5 acetyltransferase. inhibition, % at 15.6 µM. 350,000 tested, 0.17% active. AID 651687;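 active = every replicate shows inhibition of at least 40%; inconclusive = mean inhibition at least 40% but some replicate below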;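 note: 0% = neutral control wells and 100% = positive control wells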
* hit, by the source's call; ? = inconclusive; · = no result given; ! = a repeat was not active; [ ] = remark or other dose.

SMILES | PvdQ acylase | DENV2 CPE | miR-122 sensor | Statin myotox sup | PGC1a acetyl inh
CO[C@@H]1CN(C)C(=O)c2ccc(NC(=O)c3cc(C)on3)cc2OC[C@H](C)N(C(=O)C2CC2)C[C@H]1C | · | 32* | -1[16.7 µM] | 8 | ·
O=C(C[C@@H]1CC[C@@H](NC(=O)NC2CCCCC2)[C@@H](CO)O1)NCc1ccc(F)cc1 | · | 39* | 2[16.7 µM] | -3 | 11
CCOC(=O)C1=C[C@@H](CC)N(S(=O)(=O)c2ccc(C)cc2)[C@H]1c1cccc(Cl)c1 | · | -4 | -3 | 2 | -12
CC(C)CC#Cc1ccc2c(c1)O[C@@H](CN(C)Cc1ccc3c(c1)OCO3)[C@H](C)CN([C@H](C)CO)S2(=O)=O | · | -1 | -1[16.7 µM] | -75 | 53*
CCN(CC)CCCNC(=S)N1CCN(c2nc3ccccc3n2CC)CC1 | -4 | 41* | 4 | -4 | -5
CN(C)CCNc1ncnc2c1cnn2-c1ccc(Cl)cc1 | 9 | 40* | -1 | -11 | -7
O=C(c1ccc(F)cc1)N1CC(=O)N2[C@H](C1)[C@H](c1ccc(-c3ccccc3F)cc1)[C@@H]2CO | · | 26* | · | · | -2
COc1cccc(CNC(=O)[C@H]2CCCN2C(=O)C2CCCN2C(=O)c2ccc(OC)c(F)c2)c1 (stereo not given in full) | · | 28* | · | · | ·
COc1ccc(S(=O)(=O)Nc2ccc3c(c2)CC(=O)N([C@H](C)CO)C[C@H](C)[C@@H](CN(C)C(=O)Nc2ccc4c(c2)OCO4)O3)cc1 | · | 26* | 9[16.7 µM] | -7 | 5
O=C1C[C@@H](c2ccc(O)cc2)Oc2cc(O)cc(O)c21 | -8 | 103* | 4 | -1 | -18
Cc1nc2ccc(S(=O)(=O)NCC(=O)N3CCc4ccccc4C3)cc2s1 | -7 | · | -5 | 1 | -11
O=C(NC[C@H]1[C@H](c2ccccc2)[C@@H](CO)N1C(=O)C1CC1)NC1CCCC1 | · | 4 | 7[16.7 µM] | -15 | 8
CC(C)NC(=O)N1CC[C@@H]2[C@H]1c1cc(Br)ccc1N(C)[C@@H]2CO | · | 108* | 4[16.7 µM] | -15 | 3
COc1ccc2c3c([nH]c2c1)[C@@H](CO)N(C(=O)CN1CCOCC1)CC31CN(CC2CCCC2)C1 | · | 11 | · | · | ·
CNC[C@H]1OCCCC[C@H](C)Oc2ccc(NS(=O)(=O)c3ccc(Cl)cc3)cc2C(=O)N([C@H](C)CO)C[C@@H]1C | · | · | 7[16.7 µM] | -6 | ·
C/C=C/c1ccc2c(c1)O[C@@H](CN(C)C(C)=O)[C@H](C)CN([C@H](C)CO)S2(=O)=O | · | -3 | 6[16.7 µM] | -1 | 8
COc1ccc(-c2csc(C(O)c3cccc(OC)c3)n2)cc1 (stereo not given) | · | 52* | -3 | 7 | 3
CCCC#Cc1ccc([C@H]2[C@@H](CO)N3C(=O)CN(C(=O)c4ccccc4)C[C@@H]23)cc1 | · | 13 | · | · | -4
COc1cc2c(c3c1c(=O)c1ccccc1n3C)C=CC(C)(C)O2 | · | -1 | · | · | ·
N#Cc1ccc(C(=O)NCC(c2ccco2)N2CCCCC2)cc1 (stereo not given) | -9 | · | -5 | 124* | 12
C[C@H]1CCC[C@]2(O[C@H](CCO)C[C@H](O)[C@H]2O)O1 | -12 | 6 | 2 | · | 5
COc1c(S(=O)(=O)NCCCn2ccnc2)ccc(Cl)c1Cl | -7 | -4 | 125* | 4 | -11
COCCNC(=O)C[C@H]1CC[C@H](NC(=O)NC2CCCCC2)[C@@H](CO)O1 | · | 1 | · | -9 | 13
O=C(C/C=N/OCc1c(Cl)cccc1Cl)c1cnc(-c2ccccc2)s1 | -12 | · | 1 | 108* | ?
CN(C)C(=O)c1ccc(-c2ccc(C3[C@H]4CNC[C@@H]3N4C(=O)NC3CCCC3)cc2)cc1 (stereo not given in full) | · | 72* | · | · | ·
SMILES | PvdQ acylase | DENV2 CPE | miR-122 sensor | Statin myotox sup | PGC1a acetyl inh
O=C(C[C@H]1CC[C@H]2[C@@H](COC[C@H](O)CN2C(=O)Cc2ccccc2)O1)NC1CCC1 | · | 38* | 2[16.7 µM] | -12 | -1
CCOC(=O)CN(C(=O)CSc1nnc2c(n1)[nH]c1ccccc12)c1ccccc1 | -11 | · | 7 | 6 | 0
CCC(=O)N1CC(=O)N2[C@H](CO)[C@H](c3ccc(C#CCc4ccccc4)cc3)[C@H]2C1 | · | -2 | · | · | -17
C[C@H]1CN([C@@H](C)CO)S(=O)(=O)c2ccc(-c3ccccc3F)cc2O[C@@H]1CN(C)Cc1cccnc1 | · | 3 | -30[16.7 µM] | -28 | -11
CCN1CCCC1Cn1cnc2c([nH]c3ccc(Cl)cc32)c1=O (stereo not given) | -10 | · | -2 | 99* | -6
CN(C)C(CNC(=O)c1c(F)cccc1Cl)c1ccco1 (stereo not given) | -14 | 21* | 2 | -7 | ·
COc1cccc(S(=O)(=O)Nc2ccc3c(c2)[C@H]2C[C@H](CC(=O)NCCc4ccccc4)O[C@H](CO)[C@H]2O3)c1 | · | 16 | 3[16.7 µM] | -6 | 1
CS(=O)(=O)N1CC2(C1)[C@H](c1ccccc1)[C@H](CO)N2Cc1ccccn1 | · | -11 | · | · | 6
C[C@H](CO)N1C[C@H](C)[C@H](CN(C)Cc2ccc(C(F)(F)F)cc2)Oc2ccc(NC(=O)Cc3cn(C)c4ccccc34)cc2CC1=O | · | 1 | 7[16.7 µM] | 31 | -5
O=S(=O)(N/N=C1\CC(c2ccccc2)Oc2ccccc21)c1ccccc1 (stereo not given) | 21 | · | 7 | -6 | 13
COc1ccc(S(=O)(=O)Nc2ccc3c(c2)C(=O)N([C@@H](C)CO)C[C@@H](C)[C@@H](CN(C)S(=O)(=O)c2ccc(F)cc2)OCCCC[C@H](C)O3)cc1 | · | -1 | 13[16.7 µM] | 151* | 13
CC(C)NC(=O)Nc1cccc2c1O[C@H](CN(C)Cc1ccc(-c3ccccc3)cc1)[C@@H](C)CN([C@@H](C)CO)C2=O | · | -1 | 0[16.7 µM] | 66* | -8
C[C@H](NC(=O)N(C)C[C@@H]1OCc2ccccc2-c2c(n(C)c3ccccc23)C(=O)N([C@@H](C)CO)C[C@@H]1C)c1ccccc1 | · | 5 | · | 19 | -8
Cc1cc2c(c(=O)n1Cc1cccnc1)C(c1ccc(F)cc1)C(C#N)=C(N)O2 (stereo not given) | -15 | · | -5 | 110* | 4
COc1cccc(C(=O)Nc2ccc3c(c2)C(=O)N(C)[C@H]2CC[C@@H](CC(=O)NCC4CC4)O[C@H]2CO3)c1 | · | 4 | 22[16.7 µM] | -10 | -2
COCC(=O)N(C)C[C@@H]1Oc2ncc(C#Cc3cccnc3)cc2C(=O)N([C@@H](C)CO)C[C@@H]1C | · | -3 | 6[16.7 µM] | 1 | 1
Cc1cc(C)n2nc(C(=O)OCC(=O)N(CC(C)C)C3CCS(=O)(=O)C3)nc2n1 (stereo not given) | -13 | 4 | -1 | 96* | 5
C[C@@H](C(=O)NCCc1ccc(F)cc1)N1C(=O)N2CCc3c([nH]c4ccccc34)[C@@]2(C)C1=O | -13 | -10 | -9 | -8 | -1
CCOC(=O)CCCn1ncn2c(cc3occc32)c1=O | 33* | · | 0 | · | 5
